Laboratory results as given in PubChem BioAssay AID1159580 (chemical genetic matrix, 2015).
Values joined by “and” are separate entries in the source; they are usually repeats but may differ in a detail not shown here. Equal entries are not always repeated. The campaign covered roughly 5,500 compounds. About 2,000 (36%) were called active. Roughly 18% stayed inconclusive and do not appear here. Cut-off read from the data, not from the text of the source: active = normalized growth mostly below about 0.91 (no sharp cut-off); inconclusive = no clear call, values can overlap the other calls; inactive = mostly above about 0.92. Some of the results follow.

Assay: chemical genetic growth profiling, strain panel (AID 1159580);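 note: tested at 20 µM; growth read once vehicle control cultures reached saturation at 30 °C; 1 = growth at the plate median or of vehicle wells; lower values mean less growth of the strain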
Conditions: S. cerevisiae deletion strains, growth OD

Measured: normalized growth

C[n+]1cc2c3c(ccc2c2ccc4cc5c(cc4c21)OCO5)OCO3
0.0584 (active) and 0.981 (inactive): locus YHR030C, strain SLT2, stronger effect = lower value
inactive: locus YBR171W, strain sec66, stronger effect = lower value 0.983 | locus YDL185W, strain tfp1, stronger effect = lower value 0.914 | locus YDR001C, strain nth1, stronger effect = lower value 0.928 | locus YDR069C, strain doa4, stronger effect = lower value 0.902 | locus YDR195W, strain ref2 1.09 | locus YER002W, strain NOP16, stronger effect = lower value 1.01 | locus YGL167C, strain pmr1, stronger effect = lower value 0.974 | locus YHR079C, strain IRE1, stronger effect = lower value 0.985 | locus YJL154C, strain vps35, stronger effect = lower value 0.962 | locus YJR066W, strain TOR1, stronger effect = lower value 0.931 | locus YKL009W, strain mrt4, stronger effect = lower value 0.922 | locus YKL068W, stronger effect = lower value 0.964 | locus YLR113W, strain HOG1, stronger effect = lower value 0.951 | locus YLR384C, strain iki3, stronger effect = lower value 0.97 | locus YMR231W, strain pep5, stronger effect = lower value 0.991 | locus YNL183C, strain NPR1, stronger effect = lower value 0.923 | locus YNL271C, strain bni1, stronger effect = lower value 0.92 | locus YNL298W, strain CLA4, stronger effect = lower value 0.951 | locus YNL322C, strain KRE1 (second series), stronger effect = lower value 1 | locus YNR049C, strain mso1, stronger effect = lower value 0.964 | locus YOL012C, strain htz1 0.232 | locus YOR231W, strain MKK1, stronger effect = lower value 0.96 | locus YPL256C, strain CLN2, stronger effect = lower value 0.969 | locus YPR141C, strain kar3, stronger effect = lower value 0.971
0.073 (active) and 0.976 (inactive): locus YJL095W, strain BCK1, stronger effect = lower value
active: locus YAL013W, strain DEP1, stronger effect = lower value 0.06 and 0.0669 | locus YAL021C, strain ccr4, stronger effect = lower value 0.823 | locus YAL026C, strain drs2, stronger effect = lower value 0.657 | locus YAL030W, strain snc1, stronger effect = lower value 0.676 | locus YBL061C, strain skt5, stronger effect = lower value 0.627 | locus YBR009C, strain hhf1, stronger effect = lower value 0.268 | locus YBR021W, strain FUR4, stronger effect = lower value 0.146 | locus YBR023C, strain chs3, stronger effect = lower value 0.592 | locus YBR229C, strain ROT2, stronger effect = lower value 0.0617 | locus YBR231C, strain swc5, stronger effect = lower value 0.326 | locus YBR279W, strain paf1, stronger effect = lower value 0.674 | locus YCL011C, strain gbp2, stronger effect = lower value 0.34 | locus YCL016C, strain dcc1, stronger effect = lower value 0.535 | locus YCL029C, strain bik1, stronger effect = lower value 0.0684 | locus YCL061C, strain MRC1, stronger effect = lower value 0.672 | locus YCL069W, strain vba3, stronger effect = lower value 0.596 | locus YCR088W, strain abp1, stronger effect = lower value 0.802 | locus YDL005C, strain med2, stronger effect = lower value 0.711 | locus YDL035C, strain GPR1, stronger effect = lower value 0.057 | locus YDL040C, strain nat1, stronger effect = lower value 0.858 | locus YDL074C, strain BRE1, stronger effect = lower value 0.0875 | locus YDL101C, strain DUN1, stronger effect = lower value 0.0699 | locus YDL134C, strain PPH21, stronger effect = lower value 0.0603 | locus YDL192W, strain arf1, stronger effect = lower value 0.0735 | locus YDR101C, strain arx1, stronger effect = lower value 0.0711 | locus YDR137W, strain rgp1, stronger effect = lower value 0.692 | locus YDR150W, strain NUM1, stronger effect = lower value 0.0564 | locus YDR159W, strain sac3, stronger effect = lower value 0.62 | locus YDR162C, strain NBP2, stronger effect = lower value 0.0557 | locus YDR297W, strain sur2, stronger effect = lower value 0.609 | locus YDR318W, strain mcm21, stronger effect = lower value 0.0705 | locus YDR334W, strain swr1, stronger effect = lower value 0.46 | locus YDR335W, strain msn5, stronger effect = lower value 0.714 | locus YDR363W, strain ESC2, stronger effect = lower value 0.0888 | locus YDR388W, stronger effect = lower value 0.0658 | locus YDR392W, strain spt3, stronger effect = lower value 0.11 | locus YDR502C, strain sam2, stronger effect = lower value 0.0731 | locus YEL003W, strain gim4, stronger effect = lower value 0.668 | locus YEL037C, strain rad23, stronger effect = lower value 0.797 | locus YEL061C, strain CIN8 (second series), stronger effect = lower value 0.7 | locus YEL061C, strain CIN8, stronger effect = lower value 0.0546 | locus YER015W, strain faa2, stronger effect = lower value 0.516 | locus YER016W, strain bim1, stronger effect = lower value 0.788 | locus YER110C, stronger effect = lower value 0.0876 | locus YER111C, strain swi4, stronger effect = lower value 0.847 | locus YER155C, strain BEM2 (second series), stronger effect = lower value 0.442 | locus YER155C, strain BEM2, stronger effect = lower value 0.0755 | locus YER167W, strain BCK2, stronger effect = lower value 0.0605 | locus YFR010W, strain ubp6, stronger effect = lower value 0.898 | locus YGL078C, strain dbp3, stronger effect = lower value 0.907 | locus YGL086W, strain mad1, stronger effect = lower value 0.0683 | locus YGL173C, strain kem1, stronger effect = lower value 0.772 | locus YGL227W, strain vid30, stronger effect = lower value 0.519 | locus YGL240W, strain doc1, stronger effect = lower value 0.396 | locus YGL248W, strain PDE1, stronger effect = lower value 0.0602 | locus YGL253W, strain hxk2, stronger effect = lower value 0.501 | locus YGR078C, strain PAC10, stronger effect = lower value 0.0588 | locus YGR135W, strain pre9, stronger effect = lower value 0.0753 | locus YGR229C, strain SMI1, stronger effect = lower value 0.0651 | locus YGR252W, strain gcn5, stronger effect = lower value 0.18 | locus YHR013C, strain ard1, stronger effect = lower value 0.319 | locus YHR027C, strain rpn1, stronger effect = lower value 0.73 | locus YHR079C, strain IRE1 (second series), stronger effect = lower value 0.0663 | locus YHR094C, strain hxt1, stronger effect = lower value 0.0664 | locus YHR129C, strain ARP1, stronger effect = lower value 0.0634 | locus YHR142W, strain chs7, stronger effect = lower value 0.348 | locus YHR200W, strain rpn10, stronger effect = lower value 0.0675 | locus YIL066C, strain RNR3, stronger effect = lower value 0.0586 | locus YIL073C, strain SPO22, stronger effect = lower value 0.133 | locus YIL125W, strain kgd1, stronger effect = lower value 0.915 | locus YIR030C, strain dcg1, stronger effect = lower value 0.0697 | locus YJL092W, strain hpr5, stronger effect = lower value 0.793 | locus YJL095W, strain BCK1 (second series), stronger effect = lower value 0.467 | locus YJL115W, strain asf1, stronger effect = lower value 0.881 | locus YJL129C, strain trk1, stronger effect = lower value 0.309 | locus YJL134W, strain LCB3, stronger effect = lower value 0.0573 | locus YJL164C, strain tpk1, stronger effect = lower value 0.363 | locus YJL166W, strain qcr8, stronger effect = lower value 0.242 | locus YJL168C, strain set2, stronger effect = lower value 0.0819 | locus YJL187C, strain SWE1 (second series), stronger effect = lower value 0.0606 | locus YJL187C, strain SWE1, stronger effect = lower value 0.618 | locus YJR043C, strain POL32, stronger effect = lower value 0.0783 | locus YJR075W, strain HOC1, stronger effect = lower value 0.0715 and 0.0688 | locus YKL085W, strain MDH1 (second series), stronger effect = lower value 0.921 | locus YKL085W, strain MDH1, stronger effect = lower value 0.921 | locus YKL160W, strain elf1, stronger effect = lower value 0.548 | locus YKL190W, strain CNB1, stronger effect = lower value 0.0545 | locus YKR001C, strain vps1, stronger effect = lower value 0.0723 | locus YKR026C, strain gcn3, stronger effect = lower value 0.843 | locus YKR091W, strain srl3, stronger effect = lower value 0.914 | locus YLL001W, strain dnm1, stronger effect = lower value 0.639 | locus YLL026W, stronger effect = lower value 0.549 | locus YLL041C, strain sdh2, stronger effect = lower value 0.778 | locus YLR027C, strain aat2, stronger effect = lower value 0.379 | locus YLR039C, strain RIC1, stronger effect = lower value 0.101 | locus YLR058C, strain SHM2, stronger effect = lower value 0.0596 | locus YLR102C, strain apc9, stronger effect = lower value 0.0679 | locus YLR221C, strain rsa3, stronger effect = lower value 0.562 | locus YLR258W, strain gsy2, stronger effect = lower value 0.502 | locus YLR262C, strain YPT6 (second series), stronger effect = lower value 0.827 | locus YLR262C, strain YPT6, stronger effect = lower value 0.123 | locus YLR268W, strain sec22, stronger effect = lower value 0.0776 | locus YLR320W, strain mms22, stronger effect = lower value 0.375 | locus YLR330W, strain CHS5, stronger effect = lower value 0.0586 | locus YLR342W, strain FKS1 (second series), stronger effect = lower value 0.0743 | locus YLR342W, strain FKS1, stronger effect = lower value 0.349 | locus YLR357W, strain rsc2, stronger effect = lower value 0.844 | locus YLR370C, strain arc18, stronger effect = lower value 0.762 | locus YLR371W, strain rom2, stronger effect = lower value 0.0708 | locus YLR418C, strain cdc73, stronger effect = lower value 0.107 | locus YML016C, strain PPZ1, stronger effect = lower value 0.0598 | locus YML032C, strain rad52, stronger effect = lower value 0.0764 | locus YML120C, strain ndi1, stronger effect = lower value 0.582 | locus YML124C, strain tub3, stronger effect = lower value 0.0684 | locus YMR058W, strain fet3, stronger effect = lower value 0.592 | locus YMR078C, strain ctf18, stronger effect = lower value 0.0819 | locus YMR125W, strain sto1, stronger effect = lower value 0.462 | locus YMR129W, stronger effect = lower value 0.779 | locus YMR205C, strain PFK2, stronger effect = lower value 0.273 | locus YMR223W, strain ubp8, stronger effect = lower value 0.077 | locus YMR307W, strain GAS1, stronger effect = lower value 0.145 and 0.0622 | locus YNL067W, strain RPL9B, stronger effect = lower value 0.0573 | locus YNL071W, strain lat1, stronger effect = lower value 0.0942 | locus YNL175C, strain NOP13, stronger effect = lower value 0.0763 | locus YNL197C, strain WHI3, stronger effect = lower value 0.0898 | locus YNL209W, strain ssb2, stronger effect = lower value 0.623 | locus YNL224C, strain SQS1, stronger effect = lower value 0.0906 | locus YNL233W, strain BNI4, stronger effect = lower value 0.0657 | locus YNL248C, strain rpa49, stronger effect = lower value 0.688 | locus YNL250W, strain rad50, stronger effect = lower value 0.839 | locus YNL307C, strain MCK1, stronger effect = lower value 0.0755 | locus YNL322C, strain KRE1, stronger effect = lower value 0.0622 | locus YNR052C, strain pop2, stronger effect = lower value 0.085 | locus YOL006C, strain TOP1, stronger effect = lower value 0.135 | locus YOL147C, strain pex11, stronger effect = lower value 0.0667 | locus YOR001W, strain rrp6, stronger effect = lower value 0.823 | locus YOR061W, strain CKA2, stronger effect = lower value 0.0586 | locus YOR069W, strain VPS5, stronger effect = lower value 0.0593 | locus YOR070C, strain gyp1, stronger effect = lower value 0.413 | locus YOR080W, strain dia2, stronger effect = lower value 0.825 | locus YOR083W, strain WHI5 (second series), stronger effect = lower value 0.0851 | locus YOR083W, strain WHI5, stronger effect = lower value 0.475 | locus YOR106W, strain vam3, stronger effect = lower value 0.315 | locus YOR136W, strain idh2, stronger effect = lower value 0.0832 | locus YOR144C, strain elg1, stronger effect = lower value 0.0651 | locus YOR184W, strain ser1, stronger effect = lower value 0.0766 | locus YOR265W, strain rbl2, stronger effect = lower value 0.5 | locus YOR270C, strain vph1, stronger effect = lower value 0.38 | locus YOR290C, strain snf2, stronger effect = lower value 0.412 | locus YOR316C, strain cot1, stronger effect = lower value 0.0661 | locus YPL051W, strain arl3, stronger effect = lower value 0.512 | locus YPL055C, strain LGE1, stronger effect = lower value 0.0742 and 0.092 | locus YPL078C, strain atp4, stronger effect = lower value 0.538 | locus YPL106C, strain sse1, stronger effect = lower value 0.741 | locus YPL240C, strain hsp82, stronger effect = lower value 0.58 | locus YPR119W, strain clb2, stronger effect = lower value 0.07 | locus YPR163C, strain tif3, stronger effect = lower value 0.0761 | locus YPR167C, strain met16, stronger effect = lower value 0.0704 | strain wtn01, stronger effect = lower value 0.067
